Where “and” joins values, the source holds several entries; their conditions need not be identical. Equal values may be shown once. This is part of a sample that, as a whole, favours compounds with a hit. Of some 79,000 tested, about 15% had one in any assay. More than one record can exist for a structure, and the calls need not agree. Calls of active or inactive are those of the source. Cut-off read from the data, not from the text of the source: active = growth inhibition above about 70%; inactive = the rest.
Columns and labels:
[1] = NCI Yeast Anticancer Drug Screen. Data for the wt1 strain (AID 149);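 note: 0% = growth of vehicle-treated wt1 cultures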; details: S. cerevisiae wt1 strain (SPY 50644) growth inhibition, stronger effect = higher value
Method in brief: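 wt1 yeast, compound-treated; % growth inhibition vs vehicle control.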

[2] = NCI Yeast Anticancer Drug Screen. Data for the mgt1 strain (AID 153); details: S. cerevisiae mgt1 mutant growth inhibition, stronger effect = higher value
Method in brief: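 mgt1 strain exposed; growth vs vehicle control recorded as inhibition.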

[3] = NCI Yeast Anticancer Drug Screen. Data for the rad50 strain (AID 155);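 note: 0% = growth of vehicle-only cultures of the same strain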; details: S. cerevisiae rad50 strain growth inhibition, stronger effect = higher value
Method in brief: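 Genetically altered yeast (DNA repair pathway); compound treatment; growth inhibition vs vehicle ctrl.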

[4] = NCI Yeast Anticancer Drug Screen. Data for the mec2-1 strain (AID 157); details: S. cerevisiae mec2-1 strain, stronger effect = higher value
Method in brief: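 Vehicle-treated cultures served as reference for growth inhibition of compound-exposed mec2-1 yeast.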

[5] = NCI Yeast Anticancer Drug Screen. Data for the rad14 strain (AID 159);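 note: 0% = growth of vehicle-treated control cultures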; details: S. cerevisiae rad14 strain growth inhibition, stronger effect = higher value
Method in brief: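 Test compounds were applied to a repair-deficient yeast strain. Its growth was then compared with that of cultures given vehicle alone, and inhibition was expressed relative to those controls.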

[6] = NCI Yeast Anticancer Drug Screen. Data for the sgs1 mgt1 strain (AID 161);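 note: 0% = growth of cultures given vehicle only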; details: S. cerevisiae sgs1 mgt1 strain, stronger effect = higher value
Method in brief: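 Read-out: growth inhibition vs vehicle controls. Cells: mutant yeast strain deficient in DNA damage repair.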

[7] = NCI Yeast Anticancer Drug Screen. Data for the CLN2oe strain (AID 163);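 note: 0% = growth of vehicle-only control cultures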; details: S. cerevisiae CLN2oe strain, stronger effect = higher value
Method in brief: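 Inhibition relative to vehicle-treated yeast is reported. Cells: strain with genetic alteration in cell-cycle control, grown with compound.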

[8] = NCI Yeast Anticancer Drug Screen. Data for the cln2 rad14 strain (AID 165);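 note: 0% = growth equal to vehicle treated cultures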; details: S. cerevisiae cln2 rad14 strain, stronger effect = higher value
Method in brief: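 Each compound was tested on cln2 rad14 yeast. Inhibition of growth was calculated against vehicle-exposed controls.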

[9] = NCI Yeast Anticancer Drug Screen. Data for the bub3 strain (AID 167); details: S. cerevisiae bub3 mutant strain, stronger effect = higher value
Method in brief: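 Yeast carrying a defined mutation is treated with each compound, and growth is compared with that of vehicle-exposed cells to give inhibition.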

[10] = NCI Yeast Anticancer Drug Screen. Data for the wt2 strain (AID 169);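 note: 0% = growth of vehicle-treated yeast cultures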; details: S. cerevisiae wt2 strain growth inhibition, stronger effect = higher value
Method in brief: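 Inhibition of yeast growth was determined after compound treatment, normalised to controls receiving only vehicle.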

[11] = NCI Yeast Anticancer Drug Screen. Data for the mlh1 strain (AID 171);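 note: 0% = growth of vehicle-treated control cultures of the same strain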; details: S. cerevisiae mlh1 strain growth inhibition, stronger effect = higher value
Method in brief: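 Vehicle-normalised growth inhibition of a repair- or checkpoint-altered yeast strain following compound treatment.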

[12] = NCI Yeast Anticancer Drug Screen. Data for the sgs1 strain (AID 173);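 note: 0% = growth of vehicle-only control cultures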; details: S. cerevisiae sgs1 mutant, stronger effect = higher value
Method in brief: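 Screen format: yeast with repair or checkpoint alterations, compound exposure, growth read relative to vehicle.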

[13] = NCI Yeast Anticancer Drug Screen. Data for the mlh1 rad18 strain (AID 175); details: S. cerevisiae mlh1 rad18 strain growth inhibition, stronger effect = higher value
Method in brief: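 Vehicle-treated cultures served as the reference for growth inhibition in a yeast strain carrying DNA damage repair alterations exposed to each compound.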

[14] = NCI Yeast Anticancer Drug Screen. Data for the rad18 strain (AID 177); details: S. cerevisiae rad18 mutant growth inhibition, stronger effect = higher value
Method in brief: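 Test articles were incubated with altered yeast defective in DNA damage repair. Results are given as inhibition of growth versus vehicle.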

[15] = at 5.0 µM (retest, dose inferred, filed as 0.5)
[16] = at 50.0 µM (retest, dose inferred, filed as 5.0)

BrCC[N+]12CC[N+](CCBr)(CC1)C2
growth inhibition ([1]; at 1.2 µM): 1% (inactive) | growth inhibition ([1]; at 3.7 µM): 6% (inactive) | growth inhibition ([1]; at 11.0 µM): 14% (inactive) | growth inhibition ([1]; at 33.0 µM): 82% (active) | growth inhibition ([1]; at 100.0 µM): 94% (active) | growth inhibition ([2]; at 1.2 µM): 12% (inactive) | growth inhibition ([2]; at 3.7 µM): -2% (inactive) | growth inhibition ([2]; at 11.0 µM): 42% (inactive) | growth inhibition ([2]; at 33.0 µM): 88% (active) | growth inhibition ([2]; at 100.0 µM): 96% (active) | growth inhibition ([3]; at 1.2 µM): 14% (inactive) | growth inhibition ([3]; at 3.7 µM): 20% (inactive) | growth inhibition [3, 15]: 40% (inactive) and 27% (inactive) | growth inhibition ([3]; at 11.0 µM): 55% (inactive) | growth inhibition ([3]; at 33.0 µM): 87% (active) | growth inhibition [3, 16]: 94% (active) and 89% (active) | growth inhibition ([3]; at 50.0 µM): 86.7% (active) and 86.5% (active) | growth inhibition ([3]; at 100.0 µM): 93% (active) | growth inhibition ([4]; at 1.2 µM): -4% (inactive) | growth inhibition ([4]; at 3.7 µM): 5% (inactive) | growth inhibition [4, 15]: 43% (inactive) and 1% (inactive) | growth inhibition ([4]; at 11.0 µM): 29% (inactive) | growth inhibition ([4]; at 33.0 µM): 87% (active) | growth inhibition [4, 16]: 98% (active) and 94% (active) | growth inhibition ([4]; at 50.0 µM): 92.2% (active) and 89.9% (active) | growth inhibition ([4]; at 100.0 µM): 95% (active) | growth inhibition ([5]; at 1.2 µM): -13% (inactive) | growth inhibition ([5]; at 3.7 µM): -16% (inactive) | growth inhibition ([5]; at 11.0 µM): 56% (inactive) | growth inhibition ([5]; at 33.0 µM): 93% (active) | growth inhibition ([5]; at 100.0 µM): 94% (active) | growth inhibition [6, 15]: 46% (inactive) and -15% (inactive) | growth inhibition [6, 16]: 90% (active) and 93% (active) | growth inhibition ([6]; at 50.0 µM): 89.2% (active) | growth inhibition ([7]; at 1.2 µM): 1% (inactive) | growth inhibition ([7]; at 3.7 µM): -9% (inactive) | growth inhibition ([7]; at 11.0 µM): 2% (inactive) | growth inhibition ([7]; at 33.0 µM): 78% (active) | growth inhibition ([7]; at 100.0 µM): 89% (active) | growth inhibition [8, 15]: 35% (inactive) and 23% (inactive) | growth inhibition [8, 16]: 92% (active) and 65% (inactive) | growth inhibition ([8]; at 50.0 µM): 84.9% (active) and 85.5% (active) | growth inhibition ([9]; at 1.2 µM): -5% (inactive) | growth inhibition ([9]; at 3.7 µM): -1% (inactive) | growth inhibition [9, 15]: 34% (inactive) and -12% (inactive) | growth inhibition ([9]; at 11.0 µM): 36% (inactive) | growth inhibition ([9]; at 33.0 µM): 89% (active) | growth inhibition [9, 16]: 92% (active) and 95% (active) | growth inhibition ([9]; at 50.0 µM): 86.7% (active) and 87% (active) | growth inhibition ([9]; at 100.0 µM): 95% (active) | growth inhibition ([10]; at 1.2 µM): -33% (inactive) | growth inhibition ([10]; at 3.7 µM): -18% (inactive) | growth inhibition ([10]; at 11.0 µM): 4% (inactive) | growth inhibition ([10]; at 33.0 µM): 86% (active) | growth inhibition ([10]; at 100.0 µM): 95% (active) | growth inhibition ([11]; at 1.2 µM): 12% (inactive) | growth inhibition ([11]; at 3.7 µM): -2% (inactive) | growth inhibition ([11]; at 11.0 µM): 42% (inactive) | growth inhibition ([11]; at 33.0 µM): 88% (active) | growth inhibition ([11]; at 100.0 µM): 96% (active) | growth inhibition ([12]; at 1.2 µM): -17% (inactive) | growth inhibition ([12]; at 3.7 µM): 15% (inactive) | growth inhibition ([12]; at 11.0 µM): 5% (inactive) | growth inhibition ([12]; at 33.0 µM): 77% (active) | growth inhibition ([12]; at 100.0 µM): 89% (active) | growth inhibition [13, 15]: 64% (inactive) and 42% (inactive) | growth inhibition [13, 16]: 95% (active) and 90% (active) | growth inhibition ([13]; at 50.0 µM): 90.6% (active) and 86.9% (active) | growth inhibition ([14]; at 1.2 µM): 10% (inactive) | growth inhibition ([14]; at 3.7 µM): 25% (inactive) | growth inhibition ([14]; at 11.0 µM): 53% (inactive) | growth inhibition ([14]; at 33.0 µM): 89% (active) | growth inhibition ([14]; at 100.0 µM): 95% (active)

N#Cc1ccc([Se]c2ccccc2)cc1
growth inhibition [3, 15]: 91% (active) | growth inhibition [3, 16]: 96% (active) | growth inhibition ([3]; at 50.0 µM): 73.9% (active) | growth inhibition [4, 15]: 95% (active) | growth inhibition [4, 16]: 96% (active) | growth inhibition ([4]; at 50.0 µM): 54.1% (inactive) | growth inhibition [6, 15]: -1% (inactive) | growth inhibition [6, 16]: 67% (inactive) | growth inhibition ([6]; at 50.0 µM): 72.3% (active) | growth inhibition [8, 15]: 33% (inactive) | growth inhibition [8, 16]: 73% (active) | growth inhibition ([8]; at 50.0 µM): 57% (inactive) | growth inhibition [9, 15]: 40% (inactive) | growth inhibition [9, 16]: 84% (active) | growth inhibition ([9]; at 50.0 µM): 77.9% (active) | growth inhibition ([10]; at 1.2 µM): 10% (inactive) | growth inhibition ([10]; at 3.7 µM): 13% (inactive) | growth inhibition ([10]; at 11.0 µM): 6% (inactive) | growth inhibition ([10]; at 33.0 µM): 28% (inactive) | growth inhibition ([10]; at 100.0 µM): 63% (inactive) | growth inhibition [13, 15]: 89% (active) | growth inhibition [13, 16]: 97% (active) | growth inhibition ([13]; at 50.0 µM): 56% (inactive)

Cc1nc(Cl)c(CBr)c(Cl)n1
growth inhibition [3, 15]: 38% (inactive) | growth inhibition [3, 16]: 99% (active) | growth inhibition ([3]; at 50.0 µM): 67.8% (inactive) | growth inhibition [4, 15]: 44% (inactive) | growth inhibition [4, 16]: 100% (active) | growth inhibition ([4]; at 50.0 µM): 70.2% (active) | growth inhibition [6, 15]: 43% (inactive) | growth inhibition [6, 16]: 100% (active) | growth inhibition ([6]; at 50.0 µM): 32.6% (inactive) | growth inhibition [8, 15]: 40% (inactive) | growth inhibition [8, 16]: 100% (active) | growth inhibition ([8]; at 50.0 µM): 33.8% (inactive) | growth inhibition [9, 15]: 54% (inactive) | growth inhibition [9, 16]: 100% (active) | growth inhibition ([9]; at 50.0 µM): 52.5% (inactive) | growth inhibition [13, 15]: 50% (inactive) | growth inhibition [13, 16]: 99% (active)

O=C1NC(=S)NC(=O)C1=C/C=C/c1ccccc1
growth inhibition [3, 15]: 33% (inactive) | growth inhibition [3, 16]: 40% (inactive) | growth inhibition ([3]; at 50.0 µM): 73% (active) | growth inhibition [4, 15]: 40% (inactive) | growth inhibition [4, 16]: 32% (inactive) | growth inhibition ([4]; at 50.0 µM): 46.6% (inactive) | growth inhibition [6, 15]: 4% (inactive) | growth inhibition [6, 16]: 89% (active) | growth inhibition ([6]; at 50.0 µM): 79.7% (active) | growth inhibition [8, 15]: 44% (inactive) | growth inhibition [8, 16]: 89% (active) | growth inhibition ([8]; at 50.0 µM): 31.8% (inactive) | growth inhibition [9, 15]: 26% (inactive) | growth inhibition [9, 16]: 84% (active) | growth inhibition ([9]; at 50.0 µM): 73.7% (active) | growth inhibition ([10]; at 1.2 µM): -15% (inactive) | growth inhibition ([10]; at 3.7 µM): -3% (inactive) | growth inhibition ([10]; at 11.0 µM): 2% (inactive) | growth inhibition ([10]; at 33.0 µM): 46% (inactive) | growth inhibition ([10]; at 100.0 µM): 98% (active) | growth inhibition [13, 15]: 29% (inactive) | growth inhibition [13, 16]: 33% (inactive) | growth inhibition ([13]; at 50.0 µM): 69.7% (inactive)

Reference: PubChem BioAssay (NCI)
